From PubChem BioAssay come the findings set out here.

The nature of test [1]: hESC survival regulators, cell-based (AID 493140; call rule not given here;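 further: cells exposed to compounds for four days before counting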). Particulars: human embryonic stem cell survival screen; stronger effect = higher value.
A short description of test [2]: liver-stage malaria parasite growth inhibition, primary screen, cell-based, HepG2, luciferase luminescence, HepG2 viability (AID 624349).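 Further: 100% = mean of DMSO negative control wells on the same plate.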 Particulars: P. berghei liver stage in HepG2, luciferase luminescence, concentration not given here; parasite load remaining: stronger effect = lower value; viability: measured here: HepG2 viability without parasites.
Test [3] in a line: stimulators of nuclear beta-catenin in C2C12, primary screen, imaging, WNT3A-conditioned medium, mouse C2C12, NPC library (AID 1117326; in the data active means nuclear beta-catenin stimulation mostly above about 4.2%, no sharp cut-off; inactive means mostly below about 10%). The settings on record: stronger effect = higher value.
Test [4] can be described thus: stimulators of insulin release from INS-1E, primary screen, cell-based, 5 mM glucose, NPC library (AID 1117329;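 active means compound raises insulin release from rat beta cells at 5 mM glucose, no numeric limit stated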). The settings on record: rat INS-1E insulin secretion, at 10 µM, stronger effect = higher value.
Test [5] is described as follows: growth inhibition of GSK3B-pretreated HCT116 cells – cell-based, CellTiter-Glo, 0.2 to 20 µM (AID 1117336;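 active means compounds lowering colon cancer cell viability after pretreatment blocking the GSK3B kinase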). Particulars: HCT116 viability after GSK3B inhibitor, at 20 µM, stronger effect = higher value.
Test [6] is described as follows: inhibition of endothelial tube formation, primary screen, imaging, VEGF stimulated, CD31 staining, tube area, NPC library (AID 1117340;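 active means compound that reduces growth-factor-driven endothelial tube area in a mixed cell culture, no cutoff stated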). Particulars: VEGF-stimulated ADSC/ECFC co-culture, at 10 µM, stronger effect = higher value.
Test [7] is described as follows: glucagon-like peptide 1 release enhancers, primary assay, NCI-H716 cell line, NPC library (AID 1117341;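 active means compound raises GLP1 secretion from the human gut endocrine cells, with no numeric limit stated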). Particulars: NCI-H716 cells, at 10 µM, stronger effect = higher value.
Test [8] is described as follows: HCT116 colon cancer cell growth inhibition, primary screen, CellTiter-Glo luminescence, NPC library (AID 1117342;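 active means compounds that lower survival of HCT116 colon cancer cells in the luminescence readout, no numeric limit stated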). Particulars: at 20 µM (top of the series).
The nature of test [9]: CellTiter-Glo luminescent readout of SW480 viability loss, NPC library primary (AID 1117343;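 active means compounds that lower viability of the colon cancer cells in the luminescence readout, with no numeric limit stated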). Particulars: CellTiter-Glo luminescence; at 20 µM (top of the series) unless noted.
A short description of test [10]: decreased DLD-1 cellular survival, CellTiter-Glo luminescent readout, NPC compound collection, primary HTS (AID 1117346;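 active means compounds that lower survival of DLD-1 colon cancer cells in the luminescence readout, no cutoff given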). The settings on record: DLD-1 viability, CellTiter-Glo luminescence; at 20 µM (top of the series).
Test [11] in a line: differential killing of epithelial or mesenchymal cells, primary screen, imaging, PC-3E GFP, TEM4-18 mCherry, co-culture (AID 1345086;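 active means compounds killing one labelled cell type while sparing the other, by normalised counts and ratio limits, not self-fluorescent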;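 on all read-outs here: cells exposed to compound for 72 h before imaging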;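 on red/green cell ratio (normalised): normalised mesenchymal count divided by normalised epithelial count so high means epithelial killing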). Particulars: imaging cell counts, at 1 µM; for red/green cell ratio (normalised): actives lie on both sides, counts scaled to control wells, 1 = unselective.
Test [12] is described as follows: sensitizers of A549 cells to miR-34 induction, primary screen, imaging, A549 dox-inducible miR-34, nuclei and caspase counts (AID 1347080;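 active means compounds whose cell count with miR-34 switched on is under 0.7 times the count with it off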). The settings on record: A549 miR-34 inducible, Hoechst nuclei count, 48 h.
A short description of test [13]: survival rescue of mitochondrial mutant cells in low glucose, primary screen, MELAS cybrids, Rieske KO mouse fibroblasts, CellTiter-Glo (AID 1508586;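 active means mean z-score across replicates of 1.96 or higher in either the MELAS or the Rieske mutant cell line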;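 further: z relative to plate mean and SD of compound and empty wells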).
For test [14], the target named is NAD(+) hydrolase SARM1 (Homo sapiens) (UniProt Q6SZW1). Description: SARM1 TIR NADase inhibitors, cell lysate, NAD-Glo luminescence (AID 1508614;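 active means compound whose remaining NAD level is above about 45 nM, limit read from the data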). The settings on record: SAM-TIR HEK293T lysate NADase, at 1 µM, stronger effect = higher value.
Chain of NAD(+) hydrolase SARM1 (Homo sapiens) (Q6SZW1 whole entry, looked up): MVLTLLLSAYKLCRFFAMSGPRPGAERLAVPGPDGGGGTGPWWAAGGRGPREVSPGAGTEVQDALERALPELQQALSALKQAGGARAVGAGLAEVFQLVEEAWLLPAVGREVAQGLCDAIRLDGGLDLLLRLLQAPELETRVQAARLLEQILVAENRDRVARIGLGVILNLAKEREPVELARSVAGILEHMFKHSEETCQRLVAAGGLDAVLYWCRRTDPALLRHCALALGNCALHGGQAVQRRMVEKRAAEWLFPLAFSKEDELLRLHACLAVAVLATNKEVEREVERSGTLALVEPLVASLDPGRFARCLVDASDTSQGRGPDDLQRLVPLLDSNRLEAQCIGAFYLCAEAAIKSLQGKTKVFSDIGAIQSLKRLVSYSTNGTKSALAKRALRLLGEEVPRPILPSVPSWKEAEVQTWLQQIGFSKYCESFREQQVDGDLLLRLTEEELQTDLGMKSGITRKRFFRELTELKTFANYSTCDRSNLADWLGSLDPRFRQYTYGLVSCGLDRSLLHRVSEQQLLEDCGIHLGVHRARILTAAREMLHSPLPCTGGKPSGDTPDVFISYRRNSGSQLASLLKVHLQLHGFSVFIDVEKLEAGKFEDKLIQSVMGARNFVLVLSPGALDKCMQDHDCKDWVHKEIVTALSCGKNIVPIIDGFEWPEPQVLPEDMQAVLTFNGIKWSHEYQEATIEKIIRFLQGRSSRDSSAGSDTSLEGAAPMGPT
The mark [15] stands for this setting: measured here: epithelial PC-3E GFP cell survival.
[16] abbreviates: measured here: mesenchymal TEM4-18 mCherry cell survival.
The mark [17] stands for this setting: stronger effect = lower value, cell number ratio, induced over uninduced.
[18] abbreviates: measured here: relative caspase fold change +Dox/-Dox.
Setting [19] is: measured here: total cells with miR-34 induction, stronger effect = lower value.
Setting [20] is: measured here: total cells without miR-34 induction.
Where [21] appears, read: MELAS cybrid survival, CellTiter-Glo 48 h, stronger effect = higher value.
Setting [22] is: Rieske KO mouse fibroblast survival, CellTiter-Glo 72 h.

“And” between values parts separate entries of the source, which are not always exact repeats. Equal values may be shown once. The source made the active and inactive calls. Unless noted, no stated cut-off is given here; in the data, active means parasite load remaining mostly below about 12% (no sharp cut-off); inactive means mostly above about 10%.

Regarding `CN(C)CCN(Cc1ccc(Cl)cc1)c1ccccn1`, in test [1], the survival is 0.25 (inactive). In addition, the parasite load remaining in test [2] was 93.8% (inactive). For the same compound, in test [2], the viability was determined as 98.9%. Moreover, the nuclear beta-catenin stimulation in test [3] (at 10 µM) is 1.9% (inactive); in test [3] (stimulation, at 2 µM) it was 1.4%. In [4], the insulin secretion stimulation was 88.8% (active). In addition, the viability decrease in [5] was -112% (inactive). In addition, the tube area decrease in [6] is -2% (inactive). For the same compound, in test [7], the GLP1 secretion stimulation is 7% (inactive). Moreover, the inhibition of viability in [8] is 30.7% (inactive). Further, the viability decrease (inhibition) in test [9] was 41.9% (inactive); in [10], 2.4% (inactive). For the same compound, the red/green cell ratio (normalised) in test [11] was 0.8 (inactive). Besides, the values for the normalised cell number in [11] (setting [15]) and in test [11] (setting [16]) were 1.16 and 0.92, respectively. In addition, the fold change was 0.853 (inactive) in test [12] (setting [17]) and 1.28 in [12] (setting [18]). In addition, the cell count came to 7570 in test [12] (setting [19]) and 8880 in test [12] (setting [20]). Besides, the z-score in test [13] (setting [21]) is -0.0317 (inactive); in [13] (setting [22]), -0.776. Also, in test [14], the remaining NAD is 10 nM (inactive).

For `Clc1ccc(C(Cn2ccnc2)OCc2ccsc2Cl)c(Cl)c1` (stereo unspecified), the parasite load remaining in test [2] was 37.3% (inactive) and 6.58% (inactive). The viability in test [2] is 97.8% and 62%. Further, the nuclear beta-catenin stimulation in [3] (at 10 µM) is 4.5% (inactive); in test [3] (stimulation, at 2 µM), 0.7%. For the same compound, the insulin secretion stimulation in [4] was 0.9% (inactive). Also, the viability decrease in [5] was 100% (active). Further, the tube area decrease in test [6] is 110% (active). Also, the GLP1 secretion stimulation in [7] is 10.8% (inactive). Besides, the inhibition of viability in test [8] was 100% (active). Moreover, the viability decrease (inhibition) is 123% (active) in test [9] and 103% (active) in [10]. The red/green cell ratio (normalised) in [11] was 1.15 (inactive). The results for the normalised cell number in test [11] (setting [15]) and in test [11] (setting [16]) were 0.85 and 0.97, respectively. Also, the fold change in test [12] (setting [17]) was 0.919 (inactive) and 0.86 (inactive) and 0.892 (inactive); in test [12] (setting [18]) it was 0.876 and 3.84 and 1.06. The cell count in test [12] (setting [19]) is 7290 and 10300 and 7120; in test [12] (setting [20]), 7930 and 12000 and 7980. Also, the z-score in test [13] (setting [21]) was -0.0566 (inactive) and 0.885 (inactive) and 0.0763 (inactive); in test [13] (setting [22]) it was -0.152 and 0.306 and -0.538. Besides, the remaining NAD in test [14] is 10 nM (inactive).

On to `CCCCCCCCCCCCCCCCCCCCCCO`, for which the parasite load remaining in [2] is 85.5% (inactive). Also, the viability in [2] came to 109%. Besides, the nuclear beta-catenin stimulation in [3] (at 10 µM) is 3.4% (inactive); in test [3] (stimulation, at 2 µM), 2.9%. In addition, in test [4], the insulin secretion stimulation is -2.5% (inactive). Besides, the viability decrease in test [5] was -7.2% (inactive). The tube area decrease in test [6] is -8.1% (inactive). The GLP1 secretion stimulation in test [7] is 1.1% (inactive). In test [8], the inhibition of viability was -36.7% (inactive). The figures for the viability decrease (inhibition) in test [9] and in [10] were 16.6% (inactive) and 7.8% (inactive), respectively. Besides, the red/green cell ratio (normalised) in [11] was 1.1 (inactive). For the same compound, the values for the normalised cell number in [11] (setting [15]) and in test [11] (setting [16]) were 0.99 and 1.09, respectively. Moreover, the fold change was 0.841 (inactive) in test [12] (setting [17]) and 5.17 in [12] (setting [18]). The cell count came to 10500 in test [12] (setting [19]) and 12500 in [12] (setting [20]). For the same compound, in [14], the remaining NAD is 10 nM (inactive).

Regarding `O=C(O)[C@H](O)[C@@H](O)[C@H](O[C@@H]1O[C@H](CO)[C@H](O)[C@H](O)[C@H]1O)[C@H](O)CO`, the survival in test [1] is 11.8 (inactive). In addition, in test [2], the parasite load remaining was 68% (inactive) and 86.7% (inactive). For the same compound, the viability in test [2] is 96.5% and 74.2%. For the same compound, the nuclear beta-catenin stimulation is -1.5% (inactive) in [3] (at 10 µM) and -0.6% in test [3] (stimulation, at 2 µM). The insulin secretion stimulation in test [4] was 5.9% (inactive). Besides, the viability decrease in test [5] is 94.4% (active). For the same compound, in [6], the tube area decrease was -14.9% (inactive). In [7], the GLP1 secretion stimulation is -3.6% (inactive). Further, the inhibition of viability in test [8] is 93% (active). Moreover, the results for the viability decrease (inhibition) in test [9] and in [10] were 94% (active) and 99.7% (active), respectively. Besides, in test [11], the red/green cell ratio (normalised) is 1.06 (inactive). In addition, the normalised cell number is 1.17 in [11] (setting [15]) and 1.23 in [11] (setting [16]). Further, the fold change in [12] (setting [17]) was 0.847 (inactive); in test [12] (setting [18]), 1.47. Moreover, the cell count in test [12] (setting [19]) was 8980; in test [12] (setting [20]), 10600.
